# High-throughput results (PubChem)
# BLM inh: qHTS Assay for Inhibitors of Bloom's syndrome helicase (BLM); recombinant BLM DNA unwinding, fluorescence dequenching; Potency, µM (doses to about 56.1 µM), inactives show at the top dose activity change, negative = inhibition, actives largely listed as inhibitors; AID 2528, 2010; RecQ-like DNA helicase BLM (Homo sapiens), P54132; hit rate 0.2% among 350,000;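 also: plate controls were vehicle for no effect and no enzyme for full effect; nearly all actives have a fitted effect of over 35% in size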
# ERG-DNA inh: qHTS for Small Molecule Inhibitors of the ERG Ets/DNA interaction. Transcriptional regulator ERG (Homo sapiens), P11308. fluorescence polarization, His-ERG Ets domain / labelled DNA. Potency, µM (doses to about 76.9 µM), for inactives: at the top dose FP activity, negative = inhibition, usual class: inhibitors. hit rate 0.028% among 370,000. AID 624246, 2012; active = well fitted inhibition curve with a large enough effect in the polarisation, with a control signal flat; inconclusive = small, poorly fitted or top-dose-only effect, or effect the other way, or a change in a side signal; inactive = no such curve, though single readings can be large or run the other way; the % refers to the polarisation;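 also: polarization taken with two DNA probes labelled with fluorescein and Texas red; % of control where 0% means no effect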
#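 His-tagged ERG Ets domain (1 uM in the protein solution; 300mM KCl, 50mM Tris-HCl, 1mM EDTA, 1mM DTT, pH 7.5) received compound, then a probe mix of 5 nM fluorescein-DNA and 100nM Texas-615-DNA. Fluorescence polarization was read for both dyes.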
# WRN inhibitor: qHTS for Inhibitors of WRN Helicase. Bifunctional 3'-5' exonuclease/ATP-dependent helicase WRN (Homo sapiens), Q14191. WRN helicase unwinding, fluorescent forked duplex, kinetic. Potency, µM (top dose mostly 114 µM), inactives show top-dose activity change, negative = inhibition, actives largely listed as inhibitors. hit rate 0.46% among 360,000. AID 651768, 2012; also: % is scaled to controls: 0 for no effect and ±100 for the full control effect; nearly all actives have a fitted effect of over 55% in size
#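 Primary qHTS, 1536-well format. 20 nM WRN + compound, 15 min RT; start with 100 nM forked fluorophore/quencher duplex, 2 mM ATP (final); kinetic read ex 525/em 598 nm.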
# GCN5L2 inh: qHTS Assay for Inhibitors of GCN5L2; Histone acetyltransferase KAT2A (Homo sapiens), Q92830; Potency, µM (doses to about 58.9 µM), for inactives: at the highest dose activity change, negative = inhibition, actives largely listed as inhibitors; GCN5L2 HAT assay, ThioGlo1 CoA-SH fluorescence; AID 504327, 2011; hit rate 0.21% among 390,000; also: % is scaled to controls: 0 for no effect and ±100 for the full control effect
# Target sequence (Q92830 whole entry, looked up): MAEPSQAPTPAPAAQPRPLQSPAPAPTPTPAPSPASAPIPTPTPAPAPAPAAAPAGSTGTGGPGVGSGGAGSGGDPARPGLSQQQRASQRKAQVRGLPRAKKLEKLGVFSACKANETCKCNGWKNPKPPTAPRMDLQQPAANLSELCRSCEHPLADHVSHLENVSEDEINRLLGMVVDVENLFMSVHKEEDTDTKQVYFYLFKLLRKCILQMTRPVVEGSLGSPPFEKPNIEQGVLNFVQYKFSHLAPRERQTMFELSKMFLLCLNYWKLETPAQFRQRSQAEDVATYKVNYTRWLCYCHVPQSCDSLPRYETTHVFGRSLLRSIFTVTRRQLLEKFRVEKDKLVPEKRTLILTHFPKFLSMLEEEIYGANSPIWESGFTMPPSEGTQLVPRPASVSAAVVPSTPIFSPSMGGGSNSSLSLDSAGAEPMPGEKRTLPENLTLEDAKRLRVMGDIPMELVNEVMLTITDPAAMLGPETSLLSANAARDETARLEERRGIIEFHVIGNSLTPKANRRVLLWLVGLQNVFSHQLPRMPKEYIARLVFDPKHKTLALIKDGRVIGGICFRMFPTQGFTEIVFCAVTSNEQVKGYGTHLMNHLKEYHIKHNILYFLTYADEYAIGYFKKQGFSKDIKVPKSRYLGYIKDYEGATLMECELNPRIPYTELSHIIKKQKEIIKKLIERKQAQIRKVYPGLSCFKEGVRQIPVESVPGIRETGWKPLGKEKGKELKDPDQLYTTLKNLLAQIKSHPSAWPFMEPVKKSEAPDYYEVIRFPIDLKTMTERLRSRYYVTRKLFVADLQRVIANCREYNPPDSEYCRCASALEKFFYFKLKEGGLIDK
#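 Enzyme at 20nM final was mixed with library compounds for 15 min at room temperature. Peptide H3(1-25) at 75uM, acetyl-CoA at 70uM and ThioGlo1 at 50uM were then added. Plates were read immediately and after 20 min (Ex340nm/Em540nm).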
# RECQ1 helicase: qHTS Assay for Inhibitors of RecQ-Like Dna Helicase 1 (RECQ1). Potency, µM (titrated, usually from 57.3 µM), for inactives: at the top dose activity, negative = inhibition, hits mostly inhibitors. hit rate 0.54% among 240,000. RECQ1 DNA unwinding, red fluorescence kinetic read. AID 2549, 2010;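 also: plate controls were vehicle for no effect and no enzyme for full effect; nearly all actives have a fitted effect of over 30% in size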
#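 RECQ1T1 50 nM; forked duplex (20 bp + 30-nt ss tails) 200 nM, ATP 2 mM final; pH 8.0, 2 mM MgCl2, 2.5 ug/ml poly(dI-dC); 15 min compound preincubation; discontinuous kinetic read over 2 h at RT.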
# APE1 inh: qHTS Assay for Inhibitors of the Human Apurinic/apyrimidinic Endonuclease 1 (APE1); Potency, µM (series often up to 65.8 µM), for inactives: at the top dose activity change, negative = inhibition, actives largely listed as inhibitors; DNA repair nuclease/redox regulator APEX1 (Homo sapiens), P27695; hit rate 0.35% among 350,000; recombinant APE1, TAMRA/BHQ-2 abasic DNA cleavage fluorescence;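 also: plate controls were vehicle for no effect and reference inhibitor for full effect; nearly all actives have a fitted effect of over 55% in size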
#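 Step 1: APE1 (0.75 nM) with compound, 15 min RT. Step 2: add 50 nM fluorophore/quencher THF duplex. Step 3: three fluorescence reads 60 s apart (525/598 nm); read 3 minus read 1 = reaction progress.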
# The depositor's hits bear a star; i = inactive; u = inconclusive; x = no result shown; ! = not confirmed by another sample; [ ] = remark or other dose. The list is not random: actives were taken first. Their share in the collection is about 0.88%. Unless noted, calls follow the shape of the dose curve; as a rule, active = well fitted curve in the direction sought with a large enough effect; inconclusive = small, poorly fitted or top-dose-only effect, or another doubt; inactive = no such curve, though single readings can be large; an effect the other way counts as inactive or inconclusive. Potency is read from the fitted curve at half-maximal effect.
SMILES,BLM inh,ERG-DNA inh,WRN inhibitor,GCN5L2 inh,RECQ1 helicase,APE1 inh
O=c1[nH]c(=S)[nH]c2c1C(c1ccc(Br)cc1)c1c([nH]c(=S)[nH]c1=O)O2,-20%,7%,14µM*,14µM*,x,11%
Cc1cccc(N2C(=O)/C(=C/c3cccnc3)SC2=S)c1,-5%,39%,-2%,-2%,-3%,-2%
COc1cccc(CNC(=O)C2CCCN(c3nnc(-n4c(C)ccc4C)s3)C2)c1OC (centres undefined),-1%,-6%,x,-5%,x,x
CCOC(=O)c1cnc2c(C)c(Cl)ccc2c1Nc1ccc(N2CCOCC2)cc1,-9%,1%,x,-15%,x,x
O=C(CC1SC(=O)N(c2ccccc2)C1=O)Nc1ccc(Cl)cc1 (centres undefined),-5%,4%,25µM*,-28%,-17%,0%
Cc1ccc(-c2ccc(/C=C3\SC(N4CCOCC4)=NC3=O)o2)cc1,-2%,27%,-10%[57.1 µM],-11%,i,-10%
OC[C@@H](O)[C@H](O)[C@H](O)[C@@H](O)CO,x,x,x,x,x,11%
C/C(=N\NC(=O)c1cc(O)ccc1O)c1cccc(NC(=O)c2cccc(Cl)c2)c1,-11%,-5%,-20%[11.6 µM],-27%,x,13%
O=C(CNC(=O)c1ccco1)N=Nc1c(O)[nH]c2ccc(Br)cc12,-3%,-4%,-9%,-7%,x,-11%
Cc1cc(C)c(NC(=O)COC(=O)c2cccc3c2C(=O)c2ccccc2C3=O)c(C)c1,-7%,3%,-9%,-8%,-5%,-5%
COc1ccc(OC)c(NC(=O)CN2CCCN(Cc3ccccc3Cl)S2(=O)=O)c1,0%,6%,x,6%,x,x
O=C(CSc1ccc2nnc(-c3ccccn3)n2n1)N1CCN(c2ccccc2)CC1,-7%,9%,1%,-2%,40µM*,15%
O=C(O)c1ccc(CSc2n[nH]c(-c3ccco3)n2)cc1,-4%,-2%,u,-3%,-7%,40µM*
CCN1CCN(C2=CC3=CC(=C(C#N)C#N)CCC3CC2)CC1 (centres undefined),u,80%,25µM*,-2%,-25%,4%
CCNc1cc2n(c(=O)n1)CCc1cc(OC)c(OC)cc1-2,3%,x,-13%,-3%,-12%,1%
CCc1ccc(/C(C)=N/NC(=O)CNC(=O)/C=C/c2ccco2)cc1,x,-5%,28µM*,x,x,x
C[C@]12CC[C@@H]3c4ccc(O)cc4CC[C@H]3[C@@H]1CC[C@@H]2O,-7%,4%,-3%,1%,32µM*!,2%
COc1ccc(S(=O)(=O)NCCCCC(=O)O)cc1C(=O)O,3%,5%,-1%,-4%,-7%,3%
O=C(CSc1nnc(-c2ccncc2)n1Cc1ccco1)Nc1ccccc1Cl,-1%,-1%,-4%,10%,-14%,-5%
CC(C)(C)NS(=O)(=O)c1cccc(-c2nnc(SCC(=O)Nc3ccc(C(=O)O)cc3)n2-c2ccc(F)cc2)c1,x,x,x,x,x,51%
O=C1NC(=Nc2ccccc2)S/C1=C\C=C\c1ccco1,13µM*,9%,50µM*,u,2%,3%
CCC(=O)Nc1cccc(C2=NOC3(C2)C[C@@H](C(N)=O)N(C(=O)COc2ccc(Cl)cc2)C3)c1 (some centres undefined),-1%,10%,0%,-5%,-12%,1%
Cc1cccc(NC2=NCC(=O)N2Cc2cccs2)c1,3%,-11%,50µM*,2%,16%,u
Cc1cccc(Cn2cnc3c(cnn3C(C)(C)C)c2=O)c1,x,x,x,x,x,-4%
Cc1ccc(C)c(S(=O)(=O)c2nnn3c2nc(NC2CCCC2)c2sccc23)c1,-7%,5%,x,-15%,x,x
SMILES,BLM inh,ERG-DNA inh,WRN inhibitor,GCN5L2 inh,RECQ1 helicase,APE1 inh
CCC1CCc2sc(C(=O)OCC(=O)N(CCOC)c3c(N)n(Cc4ccccc4)c(=O)[nH]c3=O)cc2C1 (centres undefined),x,6%,6%,0%,x,1%
O=S(=O)(/N=S1/CC=CCN1S(=O)(=O)c1ccccc1)c1ccccc1 (centres undefined),-1%,-2%,45µM*,-21%,-11%,-11%
CCOC(=O)[C@H](CCc1ccccc1)N[C@@H](C)C(=O)N1CCC[C@@H]1C(=O)O,x,-1%,0%,0%,x,28%
Cc1ccc2nc(C(C)(C)C)c(Cc3cccc(F)c3)n2c1,x,x,6%,x,x,x
N#Cc1c(-c2ccc(F)c(Br)c2)no[n+]1[O-],x,x,x,x,x,5%
COc1cc(/C=C2\SC(=S)N(NC(=O)c3ccccc3OC)C2=O)ccc1O,u,168%,16µM*,-15%,x,-16%
CCCCC/C=C\C/C=C\C/C=C\CCCCC(=O)O,118%,-4%,u,14µM*!,18%,-16%
COc1ccc(OCCOc2ccc(/C=C3\C(=N)N4N=C(C)SC4=NC3=O)cc2)cc1,x,11%,9%,-3%,x,9.5µM*
COc1ccc(-c2cc(-c3nnc(COC(=O)CC4CC5CCC4C5)o3)c3ccccc3n2)cc1OC (centres undefined),-4%,2%,-15%,35µM*,-3%,1%
Cc1ccc(N(CC(=O)NC2CCCCC2)C(=O)c2ccc(C)s2)cc1,-2%,x,-4%,4µM*,-1%,-6%
N#Cc1nc(COc2cccc(Cl)c2)oc1NCCc1ccccc1,-11%,-1%,x,-13%,x,x
COc1ccc2c(c1OC)C(=O)N1C2SC(C)(C)[C@H]1C(=O)NCCCOC(C)C (some centres undefined),-12%,-2%,3%,-3%,x,10%
Cc1ccc(S(=O)(=O)/C=C/C#N)cc1,0%,x,x,22µM*!,4%,-2%
COc1ccc(-c2cc(C(C)=O)c(C)n2CCC(=O)Nc2cc(Cl)ccc2C)cc1,2%,-3%,x,-5%,x,x
NC(=O)c1cc[n+](CC2=C(C(=O)[O-])N3C(=O)[C@@H](NC(=O)Cc4cccs4)[C@@H]3SC2)cc1,-6%[21.4 µM],x,x,-23%[21.4 µM],-4%[25.9 µM],x
O=C(CSc1nc2scc(-c3ccco3)c2c(=O)n1-c1ccccc1)N1CCOCC1,-5%,-3%,-3%,-22%,i,-4%
COc1cccc2c1C(=O)c1c(O)c3c(c(O)c1C2=O)C[C@@](O)(C(=O)CO)C[C@@H]3O[C@H]1C[C@H](N)[C@@H](O)[C@H](C)O1,x,i,56µM*,x,x,x
